According to PubChem BioAssay AID1159580 (chemical genetic matrix, 2015):
“And” between values parts separate entries of the source, which are not always exact repeats. Equal values may be shown once. The campaign covered roughly 5,500 compounds. About 2,000 (36%) were called active. About 18% were inconclusive and are not listed. Rule as the data show it: active = normalized growth mostly below about 0.91 (no sharp cut-off); inconclusive = no clear call, values can overlap the other calls; inactive = mostly above about 0.92. The list shows a part of the results.

Assay: chemical genetic growth profiling, strain panel (AID 1159580);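 also: tested at 20 µM; growth read once vehicle control cultures reached saturation at 30 °C; 1 = growth at the plate median or of vehicle wells; lower values mean less growth of the strain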
Details: S. cerevisiae deletion strains, growth OD

Measured: normalized growth

NC(=O)c1ccccc1O
inactive: locus YAL021C, strain ccr4, hits give low values 0.988 | locus YAL026C, strain drs2, hits give low values 0.996 | locus YAL030W, strain snc1, hits give low values 0.966 | locus YBL061C, strain skt5, hits give low values 0.97 | locus YBR009C, strain hhf1, hits give low values 1.04 | locus YBR021W, strain FUR4, hits give low values 1.04 | locus YBR023C, strain chs3, hits give low values 0.987 | locus YBR171W, strain sec66, hits give low values 0.959 | locus YBR229C, strain ROT2, hits give low values 0.999 | locus YBR231C, strain swc5, hits give low values 0.988 | locus YBR279W, strain paf1, hits give low values 0.997 | locus YCL011C, strain gbp2, hits give low values 0.956 | locus YCL016C, strain dcc1, hits give low values 1.01 | locus YCL029C, strain bik1, hits give low values 1.02 | locus YCL061C, strain MRC1, hits give low values 0.963 | locus YCL069W, strain vba3, hits give low values 0.974 | locus YCR088W, strain abp1, hits give low values 0.974 | locus YDL005C, strain med2, hits give low values 0.972 | locus YDL035C, strain GPR1, hits give low values 1.01 | locus YDL040C, strain nat1, hits give low values 0.984 | locus YDL074C, strain BRE1, hits give low values 0.997 | locus YDL101C, strain DUN1, hits give low values 1.01 | locus YDL134C, strain PPH21, hits give low values 1 | locus YDL185W, strain tfp1, hits give low values 1.01 | locus YDL192W, strain arf1, hits give low values 1.01 | locus YDR001C, strain nth1, hits give low values 0.967 | locus YDR069C, strain doa4, hits give low values 0.952 | locus YDR101C, strain arx1, hits give low values 1 | locus YDR137W, strain rgp1, hits give low values 0.964 | locus YDR159W, strain sac3, hits give low values 0.985 | locus YDR162C, strain NBP2, hits give low values 1.01 | locus YDR195W, strain ref2 0.927 | locus YDR297W, strain sur2, hits give low values 0.981 | locus YDR318W, strain mcm21, hits give low values 1.01 | locus YDR334W, strain swr1, hits give low values 0.935 | locus YDR335W, strain msn5, hits give low values 0.947 | locus YDR388W, hits give low values 1.01 | locus YDR392W, strain spt3, hits give low values 1.05 | locus YDR502C, strain sam2, hits give low values 0.997 | locus YEL003W, strain gim4, hits give low values 0.981 | locus YEL037C, strain rad23, hits give low values 0.976 | locus YEL061C, strain CIN8 (second series), hits give low values 0.98 | locus YEL061C, strain CIN8, hits give low values 1 | locus YER015W, strain faa2, hits give low values 1.01 | locus YER016W, strain bim1, hits give low values 1.01 | locus YER110C, hits give low values 1.01 | locus YER111C, strain swi4, hits give low values 0.97 | locus YER155C, strain BEM2 (second series), hits give low values 0.929 | locus YER155C, strain BEM2, hits give low values 1.01 | locus YER167W, strain BCK2, hits give low values 1.01 | locus YFR010W, strain ubp6, hits give low values 0.96 | locus YGL078C, strain dbp3, hits give low values 1 | locus YGL086W, strain mad1, hits give low values 0.998 | locus YGL167C, strain pmr1, hits give low values 0.961 | locus YGL173C, strain kem1, hits give low values 0.968 | locus YGL227W, strain vid30, hits give low values 0.975 | locus YGL240W, strain doc1, hits give low values 0.981 | locus YGL248W, strain PDE1, hits give low values 1 | locus YGL253W, strain hxk2, hits give low values 0.997 | locus YGR135W, strain pre9, hits give low values 1.02 | locus YGR229C, strain SMI1, hits give low values 1.01 | locus YGR252W, strain gcn5, hits give low values 1.03 | locus YHR013C, strain ard1, hits give low values 0.988 | locus YHR027C, strain rpn1, hits give low values 0.991 | locus YHR030C, strain SLT2, hits give low values 1 and 1.07 | locus YHR079C, strain IRE1 (second series), hits give low values 1.02 | locus YHR079C, strain IRE1, hits give low values 1.06 | locus YHR094C, strain hxt1, hits give low values 1 | locus YHR129C, strain ARP1, hits give low values 1.01 | locus YHR142W, strain chs7, hits give low values 0.946 | locus YHR200W, strain rpn10, hits give low values 1 | locus YIL066C, strain RNR3, hits give low values 0.993 | locus YIL073C, strain SPO22, hits give low values 1.05 | locus YIL125W, strain kgd1, hits give low values 1 | locus YIR030C, strain dcg1, hits give low values 1.01 | locus YJL092W, strain hpr5, hits give low values 0.96 | locus YJL095W, strain BCK1 (second series), hits give low values 0.973 | locus YJL095W, strain BCK1, hits give low values 1 and 1.05 | locus YJL115W, strain asf1, hits give low values 0.985 | locus YJL129C, strain trk1, hits give low values 0.992 | locus YJL134W, strain LCB3, hits give low values 1 | locus YJL154C, strain vps35, hits give low values 0.965 | locus YJL164C, strain tpk1, hits give low values 1 | locus YJL166W, strain qcr8, hits give low values 0.924 | locus YJL168C, strain set2, hits give low values 1.01 | locus YJL187C, strain SWE1 (second series), hits give low values 1.01 | locus YJL187C, strain SWE1, hits give low values 0.989 | locus YJR043C, strain POL32, hits give low values 0.985
